Compounds with a hit are over-represented: about 4.6% of the library has one in this group of screens.
HSF1 activator – HSF-1 activators, primary screen, NIH3T3-HGL cells, MG132 stress, luminescence, single point; NIH3T3-HGL HSF-1 luciferase reporter, 8 h; 100% = twice DMSO control signal; activation, % at 9 µM; actives 1.7% (n = 300,000); AID 504408, 2011;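 active = mean replicate activation of at least 50% with a set share of replicates each reaching 50%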
AHR activator – AHR activators, primary screen, cell-based, luminescence, luciferase reporter, human; AHR-responsive luciferase reporter cells; activation, % at 5 µM; actives 2.5% (n = 320,000); Aryl hydrocarbon receptor (Homo sapiens), P35869; in the data active = activation above about 47%
Target sequence (P35869 whole entry, looked up): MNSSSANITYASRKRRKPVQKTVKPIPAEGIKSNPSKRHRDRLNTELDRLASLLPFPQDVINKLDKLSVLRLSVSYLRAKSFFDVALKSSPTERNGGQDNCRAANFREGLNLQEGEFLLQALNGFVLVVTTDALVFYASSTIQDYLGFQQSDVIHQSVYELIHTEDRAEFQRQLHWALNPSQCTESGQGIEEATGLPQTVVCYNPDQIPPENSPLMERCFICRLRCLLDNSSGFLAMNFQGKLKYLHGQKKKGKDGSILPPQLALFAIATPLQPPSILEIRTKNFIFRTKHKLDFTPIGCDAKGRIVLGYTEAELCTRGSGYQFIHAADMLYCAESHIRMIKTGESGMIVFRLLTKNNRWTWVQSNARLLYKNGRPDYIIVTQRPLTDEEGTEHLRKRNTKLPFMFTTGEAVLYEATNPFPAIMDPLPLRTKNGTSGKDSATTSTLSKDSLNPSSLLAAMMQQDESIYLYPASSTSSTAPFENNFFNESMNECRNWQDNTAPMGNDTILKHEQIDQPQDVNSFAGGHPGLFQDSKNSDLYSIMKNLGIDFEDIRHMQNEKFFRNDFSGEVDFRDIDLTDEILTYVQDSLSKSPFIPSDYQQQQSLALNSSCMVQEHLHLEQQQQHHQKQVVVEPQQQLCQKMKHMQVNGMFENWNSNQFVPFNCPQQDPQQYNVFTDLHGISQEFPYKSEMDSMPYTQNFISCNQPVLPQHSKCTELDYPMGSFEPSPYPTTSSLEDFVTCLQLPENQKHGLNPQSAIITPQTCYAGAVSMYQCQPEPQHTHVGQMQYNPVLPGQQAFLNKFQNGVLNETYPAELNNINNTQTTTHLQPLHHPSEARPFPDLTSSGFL
FXN GAA850 act – FXN promoter activators, primary screen, cell-based, luciferase luminescence, HEK293 lucGAA850 | HEK293 lucGAA850 FXN promoter luciferase reporter, 24 h; percent of 10 µM SAHA response | activation, % at 6 µM | actives 0.56% (n = 360,000) | AID 540364, 2011;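 active = activation above the average of all compounds screened plus 3 SD, cutoff fixed separately per campaign, cut at about 7.5% in these data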
HSF1 inhib – HSF1 inhibitors in luciferase reporter cells, primary screen, cell-based, NIH3T3, luminescence; NIH3T3-HGL HSE-luciferase, MG132-induced, luminescence 8 h; active compounds read low; activity change, negative = inhibition, % at 7.5 µM (by protocol); actives 0.77% (n = 300,000); AID 2098, 2009;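 active = more than half of replicate wells show activity change below -50%, luminescence cut by over half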;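 note: luciferase reports HSF-1 transcriptional activity via heat shock element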
Large screens that a line does not name were inactive.

O=C(Nc1ccc(Cl)cc1)c1csc(-c2ccccc2)n1	AHR activator 96.8
NS(=O)(=O)c1ccc(N=Nc2c(O)ccc3ccccc23)cc1	none
O=C(NCC1CC1)c1ccc2nc([C@@H]3O[C@H](CO)[C@H](O)[C@H](O)[C@H]3O)[nH]c2c1	none (no result: HSF1 activator, AHR activator, HSF1 inhib)
Cc1[nH]c2ccccc2c1/C=N/NC(=O)c1cccc(Br)c1	AHR activator 68
Cc1nnc(-c2cnn(C)c2N)n1Cc1cccc(Cl)c1	AHR activator 54
CCn1c(SCC(=O)Nc2ccc(C(C)=O)cc2)nc2c([nH]c3ccccc32)c1=O	none
O=C(NCc1ccc(N2CCCC2=O)cc1)Nc1ccccc1	HSF1 activator 54.2
C/C(=N\Nc1nc(C)cc(-c2ccccc2)n1)c1ccccc1	none
O=C(CSc1nc2ccccc2[nH]1)N1CCN(c2ccccc2)CC1	none
Cn1c(SCC(=O)N2CCCCC2)nc2c([nH]c3ccccc32)c1=O	none
Cc1cccc(S(=O)(=O)NNC(=O)Cc2cccn2C)c1	none
CC(=O)c1oc2ccccc2c1N	none
CCCCNC1=CC(=O)C(=O)c2ccccc21	AHR activator 52.5
COC(=O)C1=CN(Cc2ccc(OC)cc2)C=C(C(=O)OC)C1c1cc(OC)c(OC)c(OC)c1	none
O=C(Nc1ccc(Cl)cc1)c1csc(-c2ccncc2)n1	AHR activator 54.4
CCCSc1nc(SCC(=O)NCc2ccccc2)c2c3c(sc2n1)COC(C)(C)C3	none
CCOc1ccc(-c2cnc(NCc3cccc4ccccc34)n2CCOC)cc1	HSF1 inhib -83
COc1ccc(NC(=O)CC2SC(N3CCOCC3)=NC2=O)cc1OC (configuration not stated)	none (no result: HSF1 activator, HSF1 inhib)
Clc1ccc(N=c2ssnc2Cl)nc1	HSF1 activator 130
Nc1cnn(Cc2ccc(F)cc2)c1	HSF1 activator 56
CCOc1ccc(-c2csc(NC(=O)CSC3=NC(=O)CN3C(C)=O)n2)c2ccccc12	none
Cc1nc(C(F)(F)F)ccc1C(=O)NCC(O)c1ccccc1 (configuration not stated)	AHR activator 71
O=C(Nc1nc2cc3c(cc2s1)OCCO3)C1=COCCO1	HSF1 inhib -66.1
Cc1ccc(S(=O)(=O)N2CCCCC2)cc1NC(=O)CN1CCCC1c1cccs1 (configuration not stated)	none (no result: HSF1 activator, AHR activator, HSF1 inhib)
CN1OC[C@@H]2CN(C(=O)Cc3ccccc3)[C@H](c3ccccc3Br)C[C@@H]21	none (no result: HSF1 activator, AHR activator, HSF1 inhib)
CC1(C)Cc2c(C#N)c(N3CCCC3)nc(-c3ccco3)c2CO1	HSF1 activator 111
FCCCOc1ccc(-c2ccnc(-c3ccccc3)n2)cc1	AHR activator 52
Cn1c(Cl)c(C(=O)Nc2ccc(Cl)cc2)c2ccccc21	AHR activator 57.2 (no result: HSF1 activator, HSF1 inhib)
CC(=O)N(CN1C(=O)c2ccc([N+](=O)[O-])cc2C1=O)c1cccc(C(=O)O)c1	none
O=C(Nc1ncc2c(n1)-c1ccccc1CC2)c1ccc(Cl)cc1	AHR activator 75
CCOC(=O)c1cnn(-c2nc3c(C)cccc3s2)c1C(F)(F)F	none
COc1ccc(C2NC(=S)NC3=C2CCCC3=C2SCCS2)cc1 (configuration not stated)	HSF1 inhib -56
Clc1ccc(NC2=NCCC2)cc1Cl	none
CCCCOCC(O)CCc1n[nH]c(=S)n1-c1ccccc1 (configuration not stated)	none
CCC1CCCCN1S(=O)(=O)c1ccc(NC(=O)c2ccncc2)cc1 (configuration not stated)	none
C=CCn1c(SCC(=O)NC2CCCC2)nc2c([nH]c3ccccc32)c1=O	AHR activator 63
CCOCCc1nnc(NC(=O)c2cccs2)s1	AHR activator 74
CS(=O)(=O)N(CC(=O)NCc1ccccc1)C1CCCCC1	HSF1 inhib -77
CCCCC(=O)Nc1cccc(-c2csc(-c3ccccc3)n2)c1	AHR activator 69
Cc1cc(OC(=O)c2ccccc2Br)c([N+](=O)[O-])c(=O)[nH]1	none
O=C(CSc1ccc2ccccc2n1)NCc1ccc2c(c1)OCO2	AHR activator 64
COc1cccc(CNc2cccc3cccnc23)c1O	HSF1 activator 76
COc1cc2c(cc1OC)C1(CCCC1)C(N)=C2C#N	AHR activator 47.5 (no result: HSF1 activator, HSF1 inhib)
O=C1NC(=O)C(=Cc2ccccc2)N1	none (no result: HSF1 activator, AHR activator, HSF1 inhib)
Cc1[nH]c2ccccc2c1/C=N/NC(=O)c1cc(-c2ccncc2)nc2ccccc12	AHR activator 57
CCC(=O)Nc1c(C#N)c2nc3ccccc3nc2n1C1CCCCC1	none
Fc1ccc(CSc2nnc(-c3cnccn3)n2Cc2ccco2)cc1	none
O=C(COc1ccc(F)cc1Cl)Nc1ccc(N2CCOCC2)cc1N1CCOCC1	none
CN(Cc1cn(C)nc1-c1ccccc1F)Cc1nccn1C	none
O=C(Nc1ccc(Cl)cc1)OCc1ccccn1	HSF1 activator 57
COc1cc(CC(=O)Nc2cc(S(C)(=O)=O)ccc2Cl)cc(OC)c1OC	none
CN1CCN(/N=C/c2nc(-c3ccc(Cl)cc3)n3ccccc23)CC1	AHR activator 48.3
CC12COC3(C(=O)Nc4ccccc4)CC1CCC32C (configuration not stated)	none
COc1cc2ccccc2cc1C(=O)NC1CCCCC1	none (no result: HSF1 activator, HSF1 inhib)
CCOc1ccc(C(=O)c2ccc(OCC)c(N)c2)cc1N	AHR activator 60.1
O=C(CNC(=O)c1ccccc1)Nc1ccsc1C(=O)O	none
Cc1c(N(C)C(=O)c2ccccc2F)c(=O)n(-c2ccccc2)n1C	none (no result: HSF1 activator, HSF1 inhib)
Cc1cccc(-n2ncc3c(Nc4ccc(F)cc4)ncnc32)c1	HSF1 activator 51.3
CC(C)(C)CC(=O)Nc1cccc(-c2cn3cccnc3n2)c1	AHR activator 48
CCCCc1ccc(NS(=O)(=O)c2c(C)n(C)c(=O)n(C)c2=O)cc1	HSF1 activator 64
O=C(N/N=C/c1ccccc1OC(F)F)c1cc(-c2ccncc2)nc2ccccc12	none
CCN(CC)C(=O)CSc1nnc2cc(C)c3ccccc3n12	AHR activator 52 (no result: HSF1 activator, HSF1 inhib)
COc1ccc(Cl)cc1/C=C/c1ccc2cccc(O)c2n1	AHR activator 66
COc1ccc(-c2nn(-c3ccccc3)cc2/C=N/NC(N)=S)cc1OC	none
CCNC(=S)N/N=C/c1ccc(C(=O)O)cc1	none
O=C(COc1ccccc1Br)Nc1ccc2c(c1)OCCCO2	HSF1 activator 57
Nc1nnnn1/N=C/c1ccc(Br)cc1	none (no result: AHR activator)
N#C/C(=C(/O)CSc1ccccn1)c1nc2ccccc2s1	AHR activator 51
CCOC(=O)CC(=O)CSc1nnc2sc3ccccc3n12	none (no result: HSF1 activator, HSF1 inhib)
Cc1cc(C)c(NC(=O)Nc2ccc3c(c2)OCO3)c(C)c1	AHR activator 51, HSF1 inhib -75

Source: PubChem BioAssay
